Reference: the supplement of paper PMC10849652
About 8,800 targets were measured; listed, in parts, are those with a hit and a random draw of the rest. About 0.5% of all pairs of compound and target were hits.

Compound: C1=CC2=NC=CN=C2C=C1/C=C/3\C(=O)NC(=O)S3
Assay: log2 fold change, soluble protein after heating vs DMSO (PISA); higher = thermal stabilisation; K562 lysate, 10 uM; active = over 0.2 and 3.5 SD of the protein, either way, in both replicates (recomputed)
Method in brief: (§1)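 The values are log-two fold changes in thermal stability compared with solvent controls and come from duplicates. They were obtained by TMTpro 16plex LC-MS/MS, with channel sums equalised, on the supernatant after 21,000xg for 90 min. That supernatant came from crude K562 extract at 1 mg/mL protein treated with 10 μM compound for 30 min, heated for 3 min across 48°C-58°C, pooled and brought to 0.5% NP-40 at 4°C.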

Chain of UniProt Q86UV5 (Q86UV5 whole entry, looked up): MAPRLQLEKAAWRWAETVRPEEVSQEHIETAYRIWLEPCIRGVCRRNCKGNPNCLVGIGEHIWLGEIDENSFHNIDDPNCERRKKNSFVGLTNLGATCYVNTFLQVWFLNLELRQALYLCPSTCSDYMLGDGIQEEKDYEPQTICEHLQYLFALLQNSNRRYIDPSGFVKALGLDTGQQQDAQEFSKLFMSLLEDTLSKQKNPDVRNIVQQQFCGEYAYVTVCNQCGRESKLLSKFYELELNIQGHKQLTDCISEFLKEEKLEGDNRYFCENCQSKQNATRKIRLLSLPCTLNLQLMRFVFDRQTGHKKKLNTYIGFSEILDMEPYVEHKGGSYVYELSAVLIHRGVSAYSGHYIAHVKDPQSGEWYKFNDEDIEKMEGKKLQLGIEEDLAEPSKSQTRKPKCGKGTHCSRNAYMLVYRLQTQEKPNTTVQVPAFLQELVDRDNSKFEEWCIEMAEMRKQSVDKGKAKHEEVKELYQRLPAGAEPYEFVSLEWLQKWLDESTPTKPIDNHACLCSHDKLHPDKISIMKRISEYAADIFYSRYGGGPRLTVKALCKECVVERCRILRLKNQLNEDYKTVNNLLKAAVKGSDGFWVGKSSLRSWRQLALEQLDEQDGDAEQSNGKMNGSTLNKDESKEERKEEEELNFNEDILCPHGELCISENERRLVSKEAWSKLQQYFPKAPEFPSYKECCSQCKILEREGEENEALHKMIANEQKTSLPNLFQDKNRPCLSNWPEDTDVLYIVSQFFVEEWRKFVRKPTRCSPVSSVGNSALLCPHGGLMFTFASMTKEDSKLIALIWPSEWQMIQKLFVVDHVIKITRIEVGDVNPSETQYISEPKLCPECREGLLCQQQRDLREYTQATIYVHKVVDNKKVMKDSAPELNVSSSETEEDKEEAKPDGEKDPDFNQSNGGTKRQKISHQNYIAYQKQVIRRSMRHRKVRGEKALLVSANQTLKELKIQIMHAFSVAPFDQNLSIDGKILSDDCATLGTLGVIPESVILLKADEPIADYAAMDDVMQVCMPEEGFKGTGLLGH
Chain of UniProt O00258 (O00258 whole entry, looked up): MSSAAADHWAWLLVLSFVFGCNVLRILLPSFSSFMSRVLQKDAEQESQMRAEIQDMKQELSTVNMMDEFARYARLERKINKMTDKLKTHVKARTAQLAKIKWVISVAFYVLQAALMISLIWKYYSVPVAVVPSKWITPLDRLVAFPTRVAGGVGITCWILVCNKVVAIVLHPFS
Chain of UniProt Q9UPT9 (Q9UPT9 whole entry, looked up): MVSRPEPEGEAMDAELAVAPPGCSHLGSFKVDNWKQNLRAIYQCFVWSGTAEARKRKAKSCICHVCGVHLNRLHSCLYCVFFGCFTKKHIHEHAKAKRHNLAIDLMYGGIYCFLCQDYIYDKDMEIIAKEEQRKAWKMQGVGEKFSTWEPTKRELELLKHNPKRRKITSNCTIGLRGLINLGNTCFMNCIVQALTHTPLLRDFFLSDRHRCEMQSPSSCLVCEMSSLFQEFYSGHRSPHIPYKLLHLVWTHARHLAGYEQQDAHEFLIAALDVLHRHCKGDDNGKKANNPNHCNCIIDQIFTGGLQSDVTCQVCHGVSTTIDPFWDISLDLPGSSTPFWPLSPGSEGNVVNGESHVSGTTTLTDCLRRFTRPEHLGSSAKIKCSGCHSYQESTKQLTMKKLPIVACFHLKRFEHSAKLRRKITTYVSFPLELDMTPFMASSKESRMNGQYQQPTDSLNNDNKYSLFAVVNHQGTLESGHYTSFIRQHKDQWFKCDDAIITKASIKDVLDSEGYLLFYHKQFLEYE
Chain of UniProt Q5VUA4 (Q5VUA4 whole entry, looked up): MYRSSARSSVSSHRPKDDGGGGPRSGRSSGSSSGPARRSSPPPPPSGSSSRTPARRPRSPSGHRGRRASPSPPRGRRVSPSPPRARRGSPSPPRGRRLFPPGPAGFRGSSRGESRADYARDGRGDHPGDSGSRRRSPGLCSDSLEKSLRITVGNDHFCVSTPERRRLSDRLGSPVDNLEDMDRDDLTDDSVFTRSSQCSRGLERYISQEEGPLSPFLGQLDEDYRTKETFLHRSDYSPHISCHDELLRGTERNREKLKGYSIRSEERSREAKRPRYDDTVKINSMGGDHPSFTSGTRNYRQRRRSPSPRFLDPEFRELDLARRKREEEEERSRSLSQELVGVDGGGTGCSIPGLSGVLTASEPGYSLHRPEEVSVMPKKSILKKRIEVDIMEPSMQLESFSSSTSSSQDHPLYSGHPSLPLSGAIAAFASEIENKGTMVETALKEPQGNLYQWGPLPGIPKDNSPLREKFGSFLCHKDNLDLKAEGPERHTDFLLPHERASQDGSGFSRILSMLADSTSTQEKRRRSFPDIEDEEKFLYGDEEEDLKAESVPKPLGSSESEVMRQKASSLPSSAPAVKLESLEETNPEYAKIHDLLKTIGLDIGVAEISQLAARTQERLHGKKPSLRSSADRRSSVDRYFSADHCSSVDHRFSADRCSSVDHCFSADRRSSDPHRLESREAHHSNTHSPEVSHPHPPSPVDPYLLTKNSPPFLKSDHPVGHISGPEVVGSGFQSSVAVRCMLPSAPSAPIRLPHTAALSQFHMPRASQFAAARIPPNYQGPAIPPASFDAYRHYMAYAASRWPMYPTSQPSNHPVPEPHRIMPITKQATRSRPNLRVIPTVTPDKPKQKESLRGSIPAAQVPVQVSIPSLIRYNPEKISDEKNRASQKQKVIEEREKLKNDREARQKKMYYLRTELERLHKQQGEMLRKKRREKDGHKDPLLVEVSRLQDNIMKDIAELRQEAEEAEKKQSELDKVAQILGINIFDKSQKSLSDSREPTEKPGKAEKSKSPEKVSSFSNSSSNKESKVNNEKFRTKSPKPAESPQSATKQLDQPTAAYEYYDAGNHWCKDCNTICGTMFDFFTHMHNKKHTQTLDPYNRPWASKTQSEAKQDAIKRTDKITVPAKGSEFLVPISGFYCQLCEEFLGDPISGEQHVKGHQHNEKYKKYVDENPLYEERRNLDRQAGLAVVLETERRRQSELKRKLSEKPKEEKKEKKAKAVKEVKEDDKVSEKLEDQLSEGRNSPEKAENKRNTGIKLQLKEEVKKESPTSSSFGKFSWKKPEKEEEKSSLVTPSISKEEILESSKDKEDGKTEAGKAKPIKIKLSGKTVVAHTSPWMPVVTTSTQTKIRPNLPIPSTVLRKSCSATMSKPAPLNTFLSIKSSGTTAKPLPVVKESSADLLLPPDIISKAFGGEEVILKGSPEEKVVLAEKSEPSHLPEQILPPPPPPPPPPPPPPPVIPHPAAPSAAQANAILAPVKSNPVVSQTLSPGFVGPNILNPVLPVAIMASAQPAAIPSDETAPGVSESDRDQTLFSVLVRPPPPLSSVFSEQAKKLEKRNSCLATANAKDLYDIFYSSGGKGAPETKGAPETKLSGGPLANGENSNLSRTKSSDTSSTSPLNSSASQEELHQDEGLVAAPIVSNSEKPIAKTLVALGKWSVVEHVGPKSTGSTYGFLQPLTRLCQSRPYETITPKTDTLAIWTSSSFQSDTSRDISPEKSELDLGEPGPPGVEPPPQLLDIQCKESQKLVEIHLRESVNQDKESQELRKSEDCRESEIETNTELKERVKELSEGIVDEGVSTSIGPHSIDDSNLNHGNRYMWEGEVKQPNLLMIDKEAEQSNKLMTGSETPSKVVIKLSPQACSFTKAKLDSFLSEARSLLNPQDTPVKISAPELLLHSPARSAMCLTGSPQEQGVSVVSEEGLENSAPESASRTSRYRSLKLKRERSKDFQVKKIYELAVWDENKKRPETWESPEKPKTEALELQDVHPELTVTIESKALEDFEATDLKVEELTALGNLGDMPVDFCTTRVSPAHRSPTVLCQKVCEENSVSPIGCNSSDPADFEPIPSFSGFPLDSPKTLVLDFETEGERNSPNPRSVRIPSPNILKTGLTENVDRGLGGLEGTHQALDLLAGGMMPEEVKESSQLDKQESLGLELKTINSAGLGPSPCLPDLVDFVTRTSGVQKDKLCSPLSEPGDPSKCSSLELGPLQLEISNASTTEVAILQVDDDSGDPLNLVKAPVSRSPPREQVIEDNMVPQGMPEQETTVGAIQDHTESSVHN
Chain of UniProt Q96IR2 (Q96IR2 whole entry, looked up): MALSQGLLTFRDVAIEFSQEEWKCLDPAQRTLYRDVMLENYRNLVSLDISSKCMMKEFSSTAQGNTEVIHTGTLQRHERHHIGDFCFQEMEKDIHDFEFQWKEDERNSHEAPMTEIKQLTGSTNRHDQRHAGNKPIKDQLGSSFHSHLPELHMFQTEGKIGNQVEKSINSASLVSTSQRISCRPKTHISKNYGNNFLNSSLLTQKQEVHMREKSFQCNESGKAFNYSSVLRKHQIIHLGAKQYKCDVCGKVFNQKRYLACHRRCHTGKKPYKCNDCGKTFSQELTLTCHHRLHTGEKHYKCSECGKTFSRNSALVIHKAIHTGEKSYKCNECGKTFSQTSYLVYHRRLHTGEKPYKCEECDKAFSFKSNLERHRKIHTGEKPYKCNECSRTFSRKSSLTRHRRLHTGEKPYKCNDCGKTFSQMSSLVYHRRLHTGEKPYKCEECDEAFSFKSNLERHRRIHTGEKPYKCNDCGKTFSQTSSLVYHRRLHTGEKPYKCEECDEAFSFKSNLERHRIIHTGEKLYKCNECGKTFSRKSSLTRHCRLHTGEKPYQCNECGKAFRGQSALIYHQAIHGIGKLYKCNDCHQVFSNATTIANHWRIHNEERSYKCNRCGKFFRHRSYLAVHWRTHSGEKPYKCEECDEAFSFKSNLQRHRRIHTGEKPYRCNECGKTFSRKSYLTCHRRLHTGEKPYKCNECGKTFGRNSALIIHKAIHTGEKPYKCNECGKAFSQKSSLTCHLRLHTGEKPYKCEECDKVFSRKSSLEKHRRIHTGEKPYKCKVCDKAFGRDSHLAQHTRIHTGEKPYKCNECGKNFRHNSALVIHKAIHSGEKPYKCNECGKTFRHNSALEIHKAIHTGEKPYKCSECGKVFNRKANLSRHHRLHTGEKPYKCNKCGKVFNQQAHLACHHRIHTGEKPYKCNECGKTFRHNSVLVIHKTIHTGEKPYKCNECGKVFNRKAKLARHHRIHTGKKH

log2 fold change, inactive:
UNKL (UniProt E9PDK2) 0.061, ZNF346 (UniProt Q9UL40) -0.035, URGCP (UniProt Q8TCY9) -0.01, WRB (UniProt O00258) -0.009, ZFYVE19 isoform 3 (UniProt Q96K21) 0.038, USP22 (UniProt Q9UPT9) -0.022, UTRN isoform 2 (UniProt P46939) -0.072, WAS (UniProt P42768) -0.149, USP48 isoform 8 (UniProt Q86UV5) 0.005, USP48 (UniProt Q86UV5) 0.006, WDR36 (UniProt Q8NI36) -0.025, ZNF845 (UniProt Q96IR2) -0.09, ZYG11A (UniProt Q6WRX3) -0.061, ZNF318 (UniProt Q5VUA4) -0.078, WDR45 isoform 2 (UniProt Q9Y484) 0.06, YTHDC2 (UniProt Q9H6S0) 0.02, WIPI1 (UniProt Q5MNZ9) -0.016, WIPI2 isoform 6 (UniProt Q9Y4P8) 0.079, USP16 (UniProt Q9Y5T5) 0.011, ULK3 isoform 4 (UniProt Q6PHR2) -0.053

Compound: C1=CC=C(C=C1)C2=NC(=C(N2)C3=CC=NC=C3)C4=CC(=C(C=C4)Cl)O
Assay: as above
Method in brief: as §1

log2 fold change, inactive:
ZNF346 (UniProt Q9UL40) -0.014, VASN (UniProt Q6EMK4) -0.191, URGCP (UniProt Q8TCY9) -0.038, WRB (UniProt O00258) -0.002, USP22 (UniProt Q9UPT9) -0.003, WAC isoform 5 (UniProt Q9BTA9) 0.062, ZBTB40 (UniProt Q9NUA8) -0.045, USP48 isoform 8 (UniProt Q86UV5) 0.02, ZNF281 (UniProt Q9Y2X9) 0.006, USP48 (UniProt Q86UV5) 0.001, WDR36 (UniProt Q8NI36) 0.017, ZNF845 (UniProt Q96IR2) 0.047, ZYG11A (UniProt Q6WRX3) -0.04, VPS72 (UniProt Q15906) -0.04, ZNF318 (UniProt Q5VUA4) 0.003, WDR45 isoform 2 (UniProt Q9Y484) -0.008, YTHDC2 (UniProt Q9H6S0) -0.001, ZKSCAN8 (UniProt Q15776) -0.001, ZDHHC17 (UniProt Q8IUH5) -0.082, WIPI1 (UniProt Q5MNZ9) -0.027, USP16 (UniProt Q9Y5T5) 0.036, WSB1 (UniProt Q9Y6I7) 0.037
